Measurements from PubChem BioAssay.
A number with no mark means an inactive call. Entries that show only a call come without a potency. For some of these results: Potency and affinity values are given separately. Active and inactive are the calls of the source. Unless noted, the rule behind the calls is not given here.

Assays:
[1] = antimalarial activity against Dd2 strain (AID 2302;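 active = growth inhibition above 50% at the single 2 µM test dose, taken to imply half-maximal potency below 2 µM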); details: P. falciparum Dd2 in RBCs, LDH growth readout, 72 h; at 2 µM; stronger effect = higher value
[2] = HepG2 cytotoxicity, primary screen, cytotoxicity control for P. falciparum antimalarial project, cell-based, ATP luminescence (AID 2303;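 active = inhibition above 50%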); details: HepG2 viability, 24-48 h, at 10 µM, stronger effect = higher value
[3] = target: L-lactate dehydrogenase (Plasmodium falciparum (isolate CDC / Honduras)) (UniProt Q27743); assay: PfLDH activity inhibition – cell lysate, 3D7 strain, counter-screen for P. falciparum growth inhibition project (AID 2304); details: P. falciparum 3D7 crude extract, LDH APAD/NBT absorbance; at 2 µM; stronger effect = higher value
Chain of L-lactate dehydrogenase (Plasmodium falciparum (isolate CDC / Honduras)) (Q27743 whole entry, looked up): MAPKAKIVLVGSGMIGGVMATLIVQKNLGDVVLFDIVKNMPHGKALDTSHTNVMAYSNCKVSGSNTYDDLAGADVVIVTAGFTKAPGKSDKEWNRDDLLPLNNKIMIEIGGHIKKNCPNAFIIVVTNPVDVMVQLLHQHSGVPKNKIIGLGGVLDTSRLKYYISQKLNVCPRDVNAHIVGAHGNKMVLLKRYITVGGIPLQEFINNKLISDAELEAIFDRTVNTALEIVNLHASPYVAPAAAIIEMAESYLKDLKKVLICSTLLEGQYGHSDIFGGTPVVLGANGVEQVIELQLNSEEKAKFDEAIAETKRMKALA

[4] = inhibition of 3D7 malaria parasite growth – strain 3D7 (AID 2306); details: P. falciparum 3D7 erythrocytic growth, LDH absorbance, 72 h; at 2 µM; stronger effect = higher value
[5] = target: Calcium-dependent protein kinase 1 (Plasmodium falciparum (isolate 3D7)) (UniProt P62344); assay: PfCDPK1 kinase inhibitors, biochemical, TCAMS library (AID 1159585; cut-off not given, nearly all actives have IC50 up to about 0.98 µM;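 note: inhibitors leave more ATP so luminescence rises with inhibition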); details: recombinant PfCDPK1, Kinase-Glo ATP depletion luminescence
Chain of Calcium-dependent protein kinase 1 (Plasmodium falciparum (isolate 3D7)) (P62344 whole entry, looked up): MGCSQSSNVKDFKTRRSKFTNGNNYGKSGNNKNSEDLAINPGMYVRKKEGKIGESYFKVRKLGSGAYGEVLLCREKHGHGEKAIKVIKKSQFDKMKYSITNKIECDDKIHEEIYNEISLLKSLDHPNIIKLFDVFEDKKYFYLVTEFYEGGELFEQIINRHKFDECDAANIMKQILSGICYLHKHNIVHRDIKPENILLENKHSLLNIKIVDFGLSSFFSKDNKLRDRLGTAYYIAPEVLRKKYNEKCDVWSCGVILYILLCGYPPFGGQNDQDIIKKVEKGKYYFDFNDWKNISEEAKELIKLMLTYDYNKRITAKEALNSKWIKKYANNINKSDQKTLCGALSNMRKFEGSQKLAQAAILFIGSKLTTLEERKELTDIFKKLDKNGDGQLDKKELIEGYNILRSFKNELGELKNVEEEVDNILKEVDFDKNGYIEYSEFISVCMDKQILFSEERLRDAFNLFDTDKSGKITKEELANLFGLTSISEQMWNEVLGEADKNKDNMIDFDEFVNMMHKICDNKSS

[6] = target: Plasmodium falciparum protein kinase 6 (PK6, PF3D7_1337100) (UniProt Q8IDW1); assay: PfPK6 kinase inhibitors, biochemical, TCAMS library (AID 1159586); details: recombinant PfPK6, Kinase-Glo ATP depletion luminescence
Chain of Plasmodium falciparum protein kinase 6 (PK6, PF3D7_1337100) (Q8IDW1 1-305): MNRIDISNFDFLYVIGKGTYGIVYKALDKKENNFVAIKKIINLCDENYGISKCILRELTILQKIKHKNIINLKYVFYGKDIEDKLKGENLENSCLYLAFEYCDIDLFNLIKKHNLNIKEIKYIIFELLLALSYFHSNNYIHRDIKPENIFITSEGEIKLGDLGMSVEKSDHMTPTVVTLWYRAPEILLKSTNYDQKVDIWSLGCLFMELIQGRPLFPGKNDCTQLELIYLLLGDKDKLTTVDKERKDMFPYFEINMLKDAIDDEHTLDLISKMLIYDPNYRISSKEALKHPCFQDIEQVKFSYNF

[7] = target: Protein kinase 7 (PK7), Plasmodium falciparum 3D7 (PF3D7_0213400) (UniProt Q7YTF7); assay: inhibition of Plasmodium PK7 catalytic activity – biochemical, TCAMS antimalarial set, Kinase-Glo luminescence (AID 1159587); details: recombinant PfPK7, Kinase-Glo ATP depletion luminescence
Chain of Protein kinase 7 (PK7), Plasmodium falciparum 3D7 (PF3D7_0213400) (Q7YTF7 1-343): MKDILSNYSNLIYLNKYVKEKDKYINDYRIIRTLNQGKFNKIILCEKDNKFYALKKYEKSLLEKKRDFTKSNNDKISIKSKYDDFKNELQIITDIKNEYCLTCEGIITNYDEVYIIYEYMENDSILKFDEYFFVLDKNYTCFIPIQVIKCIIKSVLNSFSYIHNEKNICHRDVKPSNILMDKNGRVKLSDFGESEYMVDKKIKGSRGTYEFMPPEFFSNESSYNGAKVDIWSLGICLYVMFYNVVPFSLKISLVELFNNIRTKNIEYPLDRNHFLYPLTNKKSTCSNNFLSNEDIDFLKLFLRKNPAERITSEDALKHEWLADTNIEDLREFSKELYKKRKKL

[8] = target: Calcium-dependent protein kinase 4 (Plasmodium falciparum (isolate 3D7)) (UniProt Q8IBS5); assay: PfCDPK4 kinase inhibitors, biochemical, TCAMS library (AID 1159588; cut-off not given, nearly all actives have IC50 up to about 0.91 µM); details: recombinant PfCDPK4, Kinase-Glo ATP depletion luminescence
Chain of Calcium-dependent protein kinase 4 (Plasmodium falciparum (isolate 3D7)) (Q8IBS5 whole entry, looked up): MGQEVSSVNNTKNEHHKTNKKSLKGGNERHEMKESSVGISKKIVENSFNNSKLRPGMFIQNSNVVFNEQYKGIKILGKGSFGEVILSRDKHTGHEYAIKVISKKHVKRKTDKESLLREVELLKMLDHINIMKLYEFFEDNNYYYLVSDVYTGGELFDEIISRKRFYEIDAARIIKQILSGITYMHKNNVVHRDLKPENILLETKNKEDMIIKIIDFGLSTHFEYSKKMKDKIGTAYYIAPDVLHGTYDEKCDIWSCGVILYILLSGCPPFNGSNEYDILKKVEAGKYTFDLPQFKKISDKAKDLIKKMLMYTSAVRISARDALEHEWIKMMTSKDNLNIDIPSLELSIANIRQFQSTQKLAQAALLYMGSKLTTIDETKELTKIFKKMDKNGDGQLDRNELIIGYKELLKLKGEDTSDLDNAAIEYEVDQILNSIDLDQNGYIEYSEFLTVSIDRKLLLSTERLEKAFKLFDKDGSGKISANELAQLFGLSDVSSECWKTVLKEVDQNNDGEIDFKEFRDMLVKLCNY

Structure (SMILES) | growth inhibition [1] | inhibition [2] | inhibition [3] | growth inhibition [4] | outcome [5] | outcome [6] | outcome [7] | outcome [8]
CN(C)C(=O)c1ccc(CN(Cc2ccc3c(c2)OCCO3)Cc2ccc3c(c2)OCO3)cc1 | 95% (active) | -10% | 3% | 89% (active) | inactive | inactive | inactive | inactive
CCCNCc1ccc(-c2ccc(CN(CCOC)C(=O)[C@H]3CCCO3)cc2)nc1 | 6% | 1% | -3% | 98% (active) | inactive | inactive | inactive | inactive
Cc1c(CCNC(=O)CCCN2CC(C)CC(C)C2)c2ccccc2n1C (stereo not drawn) | 100% (active) | 8% | -9% | 87% (active) | inactive | inactive | inactive | inactive
O=C(COc1ccccc1)Nn1cnc2ccccc21 | -3% | 2% | 3% | 91% (active) | inactive | inactive | inactive | inactive
CO/C(=C\C=C\c1cc2cc(Cl)c(Cl)cc2[nH]1)C(=O)NCCCN(C)CCN(C)c1ccccc1 | 59% (active) | 38% | 0% | 96% (active) | inactive | inactive | inactive | inactive
CCN(CC)c1nc(-c2ccccc2)cc(-c2ccccc2)c1C#N | 66% (active) | -7% | 2% | 100% (active) | inactive | inactive | inactive | inactive
O=C(C1CCCC1)N1CCOC(CCN2CCC(c3ccccc3)CC2)(c2ccc(Cl)c(Cl)c2)C1 (stereo not drawn) | 77% (active) | 16% | 0% | 88% (active) | inactive | inactive | inactive | inactive
Cc1cccc2[nH]c(-c3cccc(-c4cccc(C(=O)NCCN5CCCC5)c4)c3)nc12 | 75% (active) | 21% | 1% | 100% (active) | inactive | inactive | inactive | inactive
O=C(Nc1cccc(CN2CCN(C(=O)c3cccc(F)c3)CC2)c1)c1ccco1 | 55% (active) | 7% | 4% | 88% (active) | inactive | inactive | inactive | inactive
O=C(/C=C/c1ccc(Cl)c(Cl)c1)N1CCN(C(=O)Nc2ccc(C(F)(F)F)cc2)CC1 | 101% (active) | 47% | 4% | 98% (active) | inactive | inactive | inactive | inactive
CCn1c(-c2nonc2N)nc2cnc(Oc3cccc(NC(=O)c4ccc(OCCCN5CCCCC5)cc4)c3)cc21 | 12% | 38% | -4% | 90% (active) | inactive | inactive | inactive | inactive
O=C(Nc1cccc(-c2cccc(-c3nc4ccc(F)cc4[nH]3)c2)c1)c1cnc[nH]1 | 87% (active) | 13% | -1% | 100% (active) | inactive | inactive | inactive | inactive
Cc1cccc2[nH]c(-c3ccc(-c4cccc(C(=O)NCCc5cn(C)cn5)c4)s3)nc12 | 17% | 27% | -7% | 92% (active) | inactive | inactive | inactive | inactive
Cc1cc(F)ccc1-c1nc(NCC(O)CNCCc2ccccc2)nc2c1ccc(=O)n2-c1c(F)cccc1F (stereo not drawn) | 100% (active) | 25% | -5% | 100% (active) | inactive | inactive | inactive | inactive
CCCc1cc(C)ccc1OCCCON1C(N)=NC(N)=NC1(C)C | 97% (active) | 64% (active) | 2% | 97% (active) | inactive | inactive | inactive | inactive
O=C(/C=C/c1ccc(Cl)c(Cl)c1)NCCCCCCN1CCCN(C(=O)Nc2cc(Cl)cc(Cl)c2)CC1 | 2% | 26% | -3% | 98% (active) | inactive | inactive | inactive | inactive
COc1ccc2c(NN=Cc3cccc([N+](=O)[O-])c3)ccnc2c1 | 99% (active) | -10% | 5% | 101% (active) | inactive | inactive | inactive | inactive
CCc1[nH]nc(C(=O)NC2CCN(CC3(c4ccc(OC)cc4)CCCCC3)CC2)c1C | 90% (active) | 2% | -1% | 90% (active) | inactive | inactive | inactive | inactive
CC(CN(C)C)C(=O)Nc1cccc(-c2ccc(-c3nc4ccccc4[nH]3)cc2)c1 (stereo not drawn) | 25% | 1% | -8% | 98% (active) | inactive | inactive | inactive | inactive
COc1ccc(CN2CCC(NCc3cccc([N+](=O)[O-])c3)CC2)cc1 | 3% | 6% | 2% | 92% (active) | inactive | inactive | inactive | inactive
CSc1nnc2n(Cc3ccccc3)c(=O)c3c(n12)-c1ccccc1CC31CCCCC1 | -6% | 0% | 1% | 93% (active) | inactive | inactive | inactive | inactive

Structure (SMILES) | growth inhibition [1] | inhibition [2] | inhibition [3] | growth inhibition [4] | outcome [5] | outcome [6] | outcome [7] | outcome [8]
O=C(NCCNc1ccnc(Nc2ccc(F)cc2)n1)c1cc2ccccc2s1 | 34% | -1% | -11% | 99% (active) | inactive | inactive | inactive | inactive
COc1cc(C)c(NC(=O)c2cccc3c(=O)c(C)c(-c4ccccc4)oc23)cc1OC | 32% | 96% (active) | 2% | 86% (active) | inactive | inactive | inactive | inactive
Clc1cccc(CNc2nc(NCCc3cnc[nH]3)nc(NC3CCCCC3)n2)c1 | 0% | 17% | 5% | 98% (active) | inactive | inactive | inactive | inactive
Cc1ccc(NC(=O)c2ccc3ncccc3c2)cc1OC1CCN(Cc2ccco2)C1 (stereo not drawn) | 42% | 9% | 2% | 86% (active) | inactive | inactive | inactive | inactive
CC(C)(C)c1nn(-c2ccccc2)c2[nH]c(=O)c(CNCc3ccc4c(c3)OCO4)cc12 | 32% | 1% | 3% | 92% (active) | inactive | inactive | inactive | inactive
CCCCOc1ccc(C(O)C(CN2CCCCC2)c2ccccc2)cc1 (stereo not drawn) | 84% (active) | 7% | 3% | 90% (active) | inactive | inactive | inactive | inactive
COc1cccc(C(=O)NC(c2ccccc2OC)c2cc(Cl)c3cccnc3c2O)c1 (stereo not drawn) | 36% | 58% (active) | 4% | 91% (active) | inactive | inactive | inactive | inactive
COc1ccc(NC(=O)/C=C/c2ccc(Cl)c(Cl)c2)cc1N1CCN(C)CC1 | 20% | 23% | -3% | 90% (active) | inactive | inactive | inactive | inactive
CCCN(Cc1nnc(-c2cccs2)o1)C(=O)CSc1nnnn1-c1cc(C)cc(C)c1 | 71% (active) | 2% | 8% | 92% (active) | inactive | inactive | inactive | inactive
Cc1cc(Nc2ccc(C(C)(C)C)cc2)c2[nH]ncc2n1 | 63% (active) | 31% | 0% | 83% (active) | inactive | inactive | inactive | inactive
CCCc1cc(NC2CCN(C)CC2)nc(Nc2ccc(F)cc2)n1 | 16% | 20% | -7% | 95% (active) | inactive | inactive | inactive | inactive
COc1ccc2c(c1)CCCC2NCCCCNC(=O)c1ccc(NC(=O)c2ccc(Cl)cc2)cc1 (stereo not drawn) | 49% | 27% | -7% | 100% (active) | inactive | inactive | inactive | inactive
CCOc1ccc(N2CCN(CCCCNC(=O)c3ccc(NC(=O)c4ccc(Cl)cc4)cc3)CC2)c(OCC)c1 | 65% (active) | 36% | 2% | 102% (active) | inactive | inactive | inactive | inactive
Cn1nc(-c2cccc(CN[C@@H]3CCc4ccc(O)cc43)c2)c2cnc(NC3CCCC3)nc21 | 76% (active) | 6% | -2% | 100% (active) | inactive | inactive | inactive | inactive
Clc1ccc(Cc2nc3ccccc3[nH]2)cc1Cl | 2% | 5% | 0% | 98% (active) | inactive | inactive | inactive | inactive
CC(C)COc1ccc(Cl)cc1Cc1ccc(-c2nc3cc(F)c(F)cc3[nH]2)o1 | 96% (active) | 27% | 4% | 95% (active) | inactive | inactive | inactive | inactive
CC(C)N(Cc1cnc(N)c(C#N)n1)c1ccc(Cl)c(Cl)c1 | 63% (active) | -1% | -5% | 97% (active) | inactive | inactive | inactive | inactive
O=C(Nc1ccc(OC2CCN(Cc3ccc(F)cc3)CC2)c(Cl)c1)c1ccc(F)cc1 | 95% (active) | 37% | -1% | 97% (active) | inactive | inactive | inactive | inactive
NC(Cc1cccc(I)c1)C(=O)NCC1CCCO1 (stereo not drawn) | 50% (active) | 52% (active) | 1% | 98% (active) | inactive | inactive | inactive | inactive
COc1cc2ncnc(Nc3ccc(OCc4ccccc4)c(OCc4ccccc4)c3)c2cc1OC | 57% (active) | 4% | -1% | 100% (active) | inactive | inactive | inactive | inactive
